Results filed as inconclusive are left out. Where a call stands in place of a potency, no number is given. Activity calls are given as the source filed them. Calls come from the whole dose curve; as a rule, active = well fitted inhibition curve with a large enough effect; inconclusive = small, poorly fitted or top-dose-only effect; inactive = flat fitted curve, though single readings scatter.

Chain of Voltage-gated inwardly rectifying potassium channel KCNH2 (Homo sapiens) (Q12809 whole entry, looked up): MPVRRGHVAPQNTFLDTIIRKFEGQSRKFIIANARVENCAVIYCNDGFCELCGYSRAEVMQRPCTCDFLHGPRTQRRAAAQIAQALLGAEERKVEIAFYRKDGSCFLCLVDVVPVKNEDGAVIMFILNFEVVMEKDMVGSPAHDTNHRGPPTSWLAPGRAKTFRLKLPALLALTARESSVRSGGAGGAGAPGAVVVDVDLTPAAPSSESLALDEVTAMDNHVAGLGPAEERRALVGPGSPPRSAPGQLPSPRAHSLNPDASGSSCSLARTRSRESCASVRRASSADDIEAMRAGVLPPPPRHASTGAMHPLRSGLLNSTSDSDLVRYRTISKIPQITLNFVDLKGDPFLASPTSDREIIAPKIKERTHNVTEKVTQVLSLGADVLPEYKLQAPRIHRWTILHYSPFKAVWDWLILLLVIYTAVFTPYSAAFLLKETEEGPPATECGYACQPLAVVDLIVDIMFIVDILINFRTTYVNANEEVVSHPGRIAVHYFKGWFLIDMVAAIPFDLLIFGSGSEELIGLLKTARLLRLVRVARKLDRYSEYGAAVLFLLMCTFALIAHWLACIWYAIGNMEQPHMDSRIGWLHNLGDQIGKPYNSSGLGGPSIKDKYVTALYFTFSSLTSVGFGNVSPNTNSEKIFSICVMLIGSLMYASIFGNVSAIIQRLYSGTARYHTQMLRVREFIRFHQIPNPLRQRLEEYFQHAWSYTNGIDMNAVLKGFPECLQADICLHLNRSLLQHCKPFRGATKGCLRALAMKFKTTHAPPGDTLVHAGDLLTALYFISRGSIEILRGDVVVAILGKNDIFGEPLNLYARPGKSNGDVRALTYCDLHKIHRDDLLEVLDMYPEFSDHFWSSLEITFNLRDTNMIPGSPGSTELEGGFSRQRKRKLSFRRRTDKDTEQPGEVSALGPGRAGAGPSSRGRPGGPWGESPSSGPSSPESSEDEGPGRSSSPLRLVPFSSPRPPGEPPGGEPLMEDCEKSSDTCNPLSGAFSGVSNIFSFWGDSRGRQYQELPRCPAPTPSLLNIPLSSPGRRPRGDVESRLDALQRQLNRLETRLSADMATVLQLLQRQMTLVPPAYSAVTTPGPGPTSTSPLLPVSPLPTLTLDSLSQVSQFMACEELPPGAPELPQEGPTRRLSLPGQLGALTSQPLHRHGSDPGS

The first assay concerns the target Voltage-gated inwardly rectifying potassium channel KCNH2 (Homo sapiens) (UniProt Q12809). Kind of assay: qHTS Assay for Small Molecule Inhibitors of the Human hERG Channel Activity (AID 588834).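 Note: lower thallium flux fluorescence means stronger hERG block; nearly all actives have a fitted effect of over 50% in size.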 Note: potency is the fitted concentration of half-maximal effect. As to conditions: U2OS BacMam hERG, FluxOR thallium flux fluorescence; series mostly up to 46.1 µM. Put shortly:
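In hERG-transduced U2OS cells, dye-loaded for 1 hr at room temperature in dark, test compounds incubated 10 min at 37 °C before thallium stimulation. AC50 values derived by Hill modelling of concentration-response.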
On the technique in general: Quantitative high-throughput screening tests each substance at several concentrations.
On to `O=C(O)C1(C(=O)O)CCC1.[NH2-].[NH2-].[Pt+2]`, for which the Potency entry is “inactive”.

`NC(=O)n1c(O)c(C(=O)c2cccs2)c2cc(Cl)ccc21`: the Potency entry was “inactive”.

In the case of `O=C(NCCc1c[nH]c2ccccc12)c1cccnc1`, the Potency entry was “inactive”.

As for `CCCCc1cc2ccccc2c(OCCN(C)C)n1`, the Potency is 7.94 µM (active).

Consider `CC(=O)Nc1ncc([N+](=O)[O-])s1`, for which the Potency entry was “inactive”.

For the compound `N/C(=N\N=C\c1ccc(Cl)cc1)N/N=C/c1ccc(Cl)cc1`, the Potency is 3.55 µM (active).

As to `CCc1oc2ccccc2c1C(=O)c1cc(I)c(O)c(I)c1`, the Potency entry was “inactive”.

With `NCc1ccccc1Sc1ccccc1CO`, the Potency entry was “inactive”.

For the compound `CCNC(=O)/C=C/c1cccc(Br)c1`, the Potency result is “inactive”.

Turning to `CCOC(=O)[C@H](CCc1ccccc1)N[C@@H](C)C(=O)N1[C@H](C(=O)O)C[C@H]2CCCC[C@@H]21`, the Potency result is “inactive”.

For the compound `CN1CCN(C2=Nc3ccccc3Sc3ccc(Cl)cc32)CC1`, the Potency is 14.1 µM (active).

On to `CN(CCCN1c2ccccc2CCc2ccccc21)CC(=O)c1ccc(Cl)cc1`, for which the Potency is 5.01 µM (active).

The next assay deals with Luciferin 4-monooxygenase (Photinus pyralis) (UniProt P08659). Kind of assay: Biochemical firefly luciferase enzyme assay for NPC (AID 624030).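 Note: purified P. pyralis luciferase at 10 nM with luciferin and ATP substrate; nearly all actives have a fitted effect of over 70% in size.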 The following applies: purified P. pyralis luciferase, luminescence, 5 min; series mostly up to 58.6 µM. Put shortly: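 Counter-screen for direct inhibition of the luciferase enzyme by approved-drug library compounds, run at 10 nM enzyme in 50 mM Tris acetate (final). Luminescence was read within 5 min of enzyme-buffer addition and normalized to PTC124 versus DMSO (0%).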
Chain of Luciferin 4-monooxygenase (Photinus pyralis) (P08659 whole entry, looked up): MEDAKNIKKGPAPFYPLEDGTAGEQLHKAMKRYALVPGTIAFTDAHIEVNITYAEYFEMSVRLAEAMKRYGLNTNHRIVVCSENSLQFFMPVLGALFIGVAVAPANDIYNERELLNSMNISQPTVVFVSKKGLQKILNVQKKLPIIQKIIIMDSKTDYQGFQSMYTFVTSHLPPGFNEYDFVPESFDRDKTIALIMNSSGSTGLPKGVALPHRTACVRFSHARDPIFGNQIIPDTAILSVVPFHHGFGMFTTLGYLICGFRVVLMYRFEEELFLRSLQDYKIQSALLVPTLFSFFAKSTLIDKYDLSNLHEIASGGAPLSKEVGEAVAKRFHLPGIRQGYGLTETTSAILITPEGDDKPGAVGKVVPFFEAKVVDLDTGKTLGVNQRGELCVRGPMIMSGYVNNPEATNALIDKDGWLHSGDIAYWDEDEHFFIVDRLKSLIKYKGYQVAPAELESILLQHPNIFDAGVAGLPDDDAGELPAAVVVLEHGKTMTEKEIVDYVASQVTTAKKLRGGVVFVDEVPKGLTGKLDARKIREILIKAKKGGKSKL
For the compound `CN1CCC(OC(c2ccccc2)c2ccccc2)CC1`, the Potency entry is “inactive”.

`Cn1c(=O)c2[nH]c(Br)nc2n(C)c1=O`: the Potency entry is “inactive”.

As to `Nc1nc(N)c(-c2ccccc2)s1`, the Potency entry was “inactive”.

As for `C[N+]1(C)CCC(=C(c2ccccc2)c2ccccc2)CC1`, the Potency result was “inactive”.

`O[C@@H](c1cc(C(F)(F)F)nc2c(C(F)(F)F)cccc12)[C@H]1CCCCN1`: the Potency result is “inactive”.

Turning to `CCCCCCCCCCCCOCCOCCOCCOCCOCCOCCOCCOCCOCCO`, the Potency entry is “inactive”.

In the case of `CCOCCn1c(N2CCCN(C)CC2)nc2ccccc21`, the Potency result was “inactive”.

With `Clc1cccc(C(c2ccc3nc[nH]c3c2)n2ccnc2)c1` (stereo not given), the Potency result is “inactive”.

For the compound `COc1cc(C)nc(-n2nc(C)cc2OC)n1`, the Potency entry is “inactive”.

As for `CCN(CC)CCOC(=O)C1(c2ccccc2)CCCC1`, the Potency entry is “inactive”.

For the compound `CN(C)CCC[C@@]1(c2ccc(F)cc2)OCc2cc(C#N)ccc21`, the Potency entry is “inactive”.

On to `CCN(CC)CCOc1ccc2c(c1)C(=O)c1cc(OCCN(CC)CC)ccc1-2`, for which the Potency entry is “inactive”.

Take `COc1ccc(CN(CCN(C)C)c2ncccn2)cc1`: the Potency result is “inactive”.

`O=C(CCCN1CC=C(n2c(=O)[nH]c3ccccc32)CC1)c1ccc(F)cc1`: the Potency result was “inactive”.

Turning to `CN(C)CCN1C(=O)c2ccccc2N(C)c2ccccc21`, the Potency entry is “inactive”.

Turning to `C=C[C@H]1CN2CC[C@H]1C[C@H]2[C@H](O)c1ccnc2ccc(OC)cc12`, the Potency result was “inactive”.

`O=C(O)CCNC(=O)c1ccccc1`: the Potency entry was “inactive”.

For `CCCc1ncc(C[n+]2ccccc2C)c(N)n1`, the Potency entry was “inactive”.

For the compound `CCN(CC)CCNC(=O)c1cc(Br)c(N)cc1OC`, the Potency entry was “inactive”.

Take `Cc1cc(NS(=O)(=O)c2ccc(N)cc2)nc(C)n1`: the Potency entry is “inactive”.

`O=C1C(=O)c2ccccc2C(O)=C1C1CCC(c2ccc(Cl)cc2)CC1` (stereo not given): the Potency result was “inactive”.

As to `CCOC(=O)[C@@](C)(N)Cc1ccc(O)c(O)c1`, the Potency result is “inactive”.

On to `Oc1ccccc1C=NCc1ccccc1`, for which the Potency result was “inactive”.

Source of the values: PubChem BioAssay (NCATS).
